Binding signal data for two sequences are collected here from publication PMC7862700, “An all-to-all approach to the identification of sequence-specific readers for epigenetic DNA modifications on cytosine”.

What all share (assay): DAPPL (digital affinity profiling via proximity ligation, sequencing); 10 mM Tris-HCl pH 7.5, 50 mM NaCl, 1 mM DTT, 4% glycerol, room temperature, 30 min; GST-TFs on glutathione beads, 16-mer random dsDNA library, 0.1% formaldehyde crosslink after washing; high values mean tight binding
Holding throughout (conditions): protein: recombinant; tags: N-terminal GST; dsDNA, one strand shown

For one experiment, the target named is T1, FLI1 (Homo sapiens, UniProt Q01543 1-452).
T1 sequence: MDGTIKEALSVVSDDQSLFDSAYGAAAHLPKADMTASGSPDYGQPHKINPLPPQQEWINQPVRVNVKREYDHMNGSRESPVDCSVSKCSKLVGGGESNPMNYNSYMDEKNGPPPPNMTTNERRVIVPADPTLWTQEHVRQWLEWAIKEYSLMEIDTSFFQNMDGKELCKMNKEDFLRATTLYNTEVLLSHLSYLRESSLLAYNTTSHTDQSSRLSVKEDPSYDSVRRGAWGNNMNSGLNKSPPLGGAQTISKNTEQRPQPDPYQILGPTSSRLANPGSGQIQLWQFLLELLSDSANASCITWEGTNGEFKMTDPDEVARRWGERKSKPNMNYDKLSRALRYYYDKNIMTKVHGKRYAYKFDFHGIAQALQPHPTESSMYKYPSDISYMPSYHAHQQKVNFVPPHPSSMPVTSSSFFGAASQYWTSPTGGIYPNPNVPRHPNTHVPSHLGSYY
In outline:
(§1)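 Beads coated with glutathione captured GST-fused human transcription factors that had been expressed in yeast, and the factors were then given DNA barcodes and pooled with a tag-only sample. The pools were incubated with 200 nmole of a random double-stranded 16-mer DNA library in Tris/NaCl/DTT/glycerol buffer for 30 min at room temperature, washed, crosslinked with 0.1% formaldehyde and proximity-ligated with BsaI/T4 ligase at 37 °C for 1 h. PCR amplification and Illumina NextSeq500 sequencing came last. Binding signal is each hexamer's read frequency for a factor divided by its frequency for the tag-only sample.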

Another experiment has as its target T2, ELK1 (Homo sapiens, UniProt P19419 1-428).
T2 sequence: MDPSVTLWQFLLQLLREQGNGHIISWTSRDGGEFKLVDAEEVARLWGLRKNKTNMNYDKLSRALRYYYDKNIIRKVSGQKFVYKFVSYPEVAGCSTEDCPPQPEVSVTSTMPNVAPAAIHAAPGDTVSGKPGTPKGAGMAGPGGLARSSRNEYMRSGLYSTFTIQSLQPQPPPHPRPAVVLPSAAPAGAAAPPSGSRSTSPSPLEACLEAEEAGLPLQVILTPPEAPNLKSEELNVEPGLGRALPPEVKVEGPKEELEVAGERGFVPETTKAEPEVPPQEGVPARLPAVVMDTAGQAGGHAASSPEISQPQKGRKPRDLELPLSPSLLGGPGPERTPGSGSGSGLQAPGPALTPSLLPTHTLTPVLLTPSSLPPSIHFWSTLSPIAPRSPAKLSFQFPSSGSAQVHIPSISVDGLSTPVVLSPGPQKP
In outline: as §1

For another experiment, the target named is T3, ERG (Homo sapiens, UniProt P11308 1-479).
T3 sequence: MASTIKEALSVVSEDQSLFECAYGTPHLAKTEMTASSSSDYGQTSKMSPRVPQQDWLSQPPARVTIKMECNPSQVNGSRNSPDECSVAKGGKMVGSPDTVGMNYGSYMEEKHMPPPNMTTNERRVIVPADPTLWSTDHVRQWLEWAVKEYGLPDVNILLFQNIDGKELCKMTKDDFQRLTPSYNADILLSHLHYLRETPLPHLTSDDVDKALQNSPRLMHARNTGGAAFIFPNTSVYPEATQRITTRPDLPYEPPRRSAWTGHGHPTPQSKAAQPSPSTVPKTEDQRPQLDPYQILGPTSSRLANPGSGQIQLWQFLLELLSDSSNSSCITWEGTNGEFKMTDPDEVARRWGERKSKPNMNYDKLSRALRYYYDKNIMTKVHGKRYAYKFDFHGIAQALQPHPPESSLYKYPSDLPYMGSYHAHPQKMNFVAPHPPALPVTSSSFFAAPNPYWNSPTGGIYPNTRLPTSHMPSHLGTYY
In outline: as §1

A further experiment addresses ELF1 (Homo sapiens, UniProt P32519 1-619). In outline:
as §1

The target of the next experiment is T4, EHF (Homo sapiens, UniProt Q9NZC4 1-300).
T4 sequence: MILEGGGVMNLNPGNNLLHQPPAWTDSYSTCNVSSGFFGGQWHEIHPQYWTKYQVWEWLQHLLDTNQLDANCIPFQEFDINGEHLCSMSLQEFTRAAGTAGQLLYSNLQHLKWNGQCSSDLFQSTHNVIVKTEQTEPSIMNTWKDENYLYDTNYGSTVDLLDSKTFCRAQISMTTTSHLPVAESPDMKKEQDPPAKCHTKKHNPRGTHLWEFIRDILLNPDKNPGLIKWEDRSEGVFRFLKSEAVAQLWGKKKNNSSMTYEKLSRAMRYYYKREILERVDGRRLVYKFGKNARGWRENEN
In outline: as §1

A further experiment has as its target SPIB (Homo sapiens, UniProt Q01892 1-262). In outline: as §1
The next experiment has as its target T5, ELK3 (Homo sapiens, UniProt P41970 1-407).
T5 sequence: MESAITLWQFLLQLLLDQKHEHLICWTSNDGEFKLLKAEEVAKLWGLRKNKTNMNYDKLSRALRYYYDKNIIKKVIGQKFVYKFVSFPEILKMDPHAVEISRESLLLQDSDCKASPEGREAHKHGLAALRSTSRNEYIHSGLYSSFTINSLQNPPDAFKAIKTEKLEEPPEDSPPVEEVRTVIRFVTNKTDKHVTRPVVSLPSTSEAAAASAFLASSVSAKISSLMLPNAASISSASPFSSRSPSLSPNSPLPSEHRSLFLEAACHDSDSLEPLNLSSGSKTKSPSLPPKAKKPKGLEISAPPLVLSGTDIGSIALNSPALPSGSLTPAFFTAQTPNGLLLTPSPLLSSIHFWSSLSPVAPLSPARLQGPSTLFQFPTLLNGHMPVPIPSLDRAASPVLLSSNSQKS
In outline: as §1

For a further experiment, the target named is T6, FEV (Homo sapiens, UniProt Q99581 1-238).
T6 sequence: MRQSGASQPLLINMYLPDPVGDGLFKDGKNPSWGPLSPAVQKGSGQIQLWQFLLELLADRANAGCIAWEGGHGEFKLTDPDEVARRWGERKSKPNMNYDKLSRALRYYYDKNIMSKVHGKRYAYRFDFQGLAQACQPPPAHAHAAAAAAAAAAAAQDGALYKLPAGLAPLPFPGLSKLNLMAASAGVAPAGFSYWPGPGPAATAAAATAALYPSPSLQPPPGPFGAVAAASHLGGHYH
In outline:
as §1

For another experiment, the target named is ETV5 (Homo sapiens, UniProt P41161 1-510). In outline: as §1
In the next experiment the target is T7, SPIC (Homo sapiens, UniProt Q8N5J4 1-248).
T7 sequence: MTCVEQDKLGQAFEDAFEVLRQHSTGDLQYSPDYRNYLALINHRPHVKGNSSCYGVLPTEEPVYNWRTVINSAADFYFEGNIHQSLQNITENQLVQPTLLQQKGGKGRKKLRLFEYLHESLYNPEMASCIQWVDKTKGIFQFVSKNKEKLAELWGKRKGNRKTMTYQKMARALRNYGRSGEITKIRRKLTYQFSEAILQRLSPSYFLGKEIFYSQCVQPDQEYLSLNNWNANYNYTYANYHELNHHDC
In outline: as §1

The target of another experiment is ELF4 (Homo sapiens, UniProt Q99607 1-663). In outline: as §1
The next experiment deals with ETV1 (Homo sapiens, UniProt P50549 1-477). In outline: as §1
The next experiment concerns the target T8, ETS2 (Homo sapiens, UniProt P15036 1-469).
T8 sequence: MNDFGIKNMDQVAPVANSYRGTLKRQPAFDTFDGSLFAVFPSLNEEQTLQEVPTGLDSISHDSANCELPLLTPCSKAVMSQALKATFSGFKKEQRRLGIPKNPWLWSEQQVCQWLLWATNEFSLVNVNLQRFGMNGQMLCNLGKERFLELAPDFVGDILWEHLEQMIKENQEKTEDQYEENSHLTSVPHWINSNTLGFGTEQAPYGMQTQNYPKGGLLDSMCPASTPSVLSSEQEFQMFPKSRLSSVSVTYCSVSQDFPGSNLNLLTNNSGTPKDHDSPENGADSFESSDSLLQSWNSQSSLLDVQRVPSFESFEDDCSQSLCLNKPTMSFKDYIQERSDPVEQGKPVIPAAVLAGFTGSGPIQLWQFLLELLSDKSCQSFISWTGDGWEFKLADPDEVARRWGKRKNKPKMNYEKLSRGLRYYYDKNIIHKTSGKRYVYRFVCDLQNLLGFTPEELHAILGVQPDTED
In outline:
as §1

For another experiment, the target named is T9, ELF5 (Homo sapiens, UniProt Q9UKW6-2 1-255).
T9 sequence: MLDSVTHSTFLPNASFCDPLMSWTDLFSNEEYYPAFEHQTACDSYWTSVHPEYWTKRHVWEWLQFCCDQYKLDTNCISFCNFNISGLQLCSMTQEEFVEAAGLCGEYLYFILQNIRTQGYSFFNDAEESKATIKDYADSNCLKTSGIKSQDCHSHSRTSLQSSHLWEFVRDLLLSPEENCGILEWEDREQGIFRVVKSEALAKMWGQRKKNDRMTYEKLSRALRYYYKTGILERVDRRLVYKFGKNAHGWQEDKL
In outline: as §1

For a further experiment, the target named is T10, ETV3 (Homo sapiens, UniProt P41162-2 1-143).
T10 sequence: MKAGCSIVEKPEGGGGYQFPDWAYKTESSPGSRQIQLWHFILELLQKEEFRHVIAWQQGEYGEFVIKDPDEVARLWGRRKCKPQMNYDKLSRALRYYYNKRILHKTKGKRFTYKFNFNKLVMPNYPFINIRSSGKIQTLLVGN
In outline: as §1

A further experiment concerns the target ETV6 (Homo sapiens, UniProt P41212 1-452). In outline: as §1
The target in the next experiment is T11, GABPA (Homo sapiens, UniProt Q06546 1-454).
T11 sequence: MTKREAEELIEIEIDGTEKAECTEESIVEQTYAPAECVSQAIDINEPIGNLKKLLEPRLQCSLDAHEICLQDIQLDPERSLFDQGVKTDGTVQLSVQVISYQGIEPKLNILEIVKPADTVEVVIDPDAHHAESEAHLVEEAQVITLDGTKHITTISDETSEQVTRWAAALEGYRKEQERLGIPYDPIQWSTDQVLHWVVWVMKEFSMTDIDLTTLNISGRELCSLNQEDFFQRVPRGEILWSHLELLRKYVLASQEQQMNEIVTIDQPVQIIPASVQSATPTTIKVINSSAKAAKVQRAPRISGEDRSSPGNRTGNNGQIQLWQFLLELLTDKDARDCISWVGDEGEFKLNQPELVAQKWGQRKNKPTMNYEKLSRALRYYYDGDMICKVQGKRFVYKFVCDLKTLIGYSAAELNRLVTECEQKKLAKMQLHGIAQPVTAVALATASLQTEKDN
In outline: as §1

Sequence of SPIB (Q01892 whole entry): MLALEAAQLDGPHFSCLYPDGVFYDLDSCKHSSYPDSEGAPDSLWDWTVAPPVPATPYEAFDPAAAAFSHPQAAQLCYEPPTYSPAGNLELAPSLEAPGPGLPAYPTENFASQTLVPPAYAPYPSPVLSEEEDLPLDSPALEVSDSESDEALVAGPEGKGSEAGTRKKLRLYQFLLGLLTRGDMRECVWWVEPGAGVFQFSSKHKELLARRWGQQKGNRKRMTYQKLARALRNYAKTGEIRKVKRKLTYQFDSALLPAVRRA
Sequence of ETV5 (P41161 whole entry): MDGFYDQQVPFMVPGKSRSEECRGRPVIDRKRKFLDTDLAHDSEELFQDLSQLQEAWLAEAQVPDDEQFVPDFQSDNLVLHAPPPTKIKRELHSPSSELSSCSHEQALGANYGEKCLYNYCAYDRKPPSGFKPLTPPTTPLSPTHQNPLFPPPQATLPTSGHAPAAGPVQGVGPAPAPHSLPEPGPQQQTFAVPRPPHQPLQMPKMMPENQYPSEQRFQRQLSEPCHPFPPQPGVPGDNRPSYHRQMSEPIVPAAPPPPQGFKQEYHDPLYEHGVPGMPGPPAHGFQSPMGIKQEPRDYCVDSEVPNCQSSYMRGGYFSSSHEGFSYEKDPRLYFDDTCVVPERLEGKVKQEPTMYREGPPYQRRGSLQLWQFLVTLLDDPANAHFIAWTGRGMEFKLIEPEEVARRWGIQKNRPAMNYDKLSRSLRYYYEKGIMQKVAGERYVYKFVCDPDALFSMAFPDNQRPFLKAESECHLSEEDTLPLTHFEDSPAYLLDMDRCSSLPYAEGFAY
Sequence of ELF4 (Q99607 whole entry): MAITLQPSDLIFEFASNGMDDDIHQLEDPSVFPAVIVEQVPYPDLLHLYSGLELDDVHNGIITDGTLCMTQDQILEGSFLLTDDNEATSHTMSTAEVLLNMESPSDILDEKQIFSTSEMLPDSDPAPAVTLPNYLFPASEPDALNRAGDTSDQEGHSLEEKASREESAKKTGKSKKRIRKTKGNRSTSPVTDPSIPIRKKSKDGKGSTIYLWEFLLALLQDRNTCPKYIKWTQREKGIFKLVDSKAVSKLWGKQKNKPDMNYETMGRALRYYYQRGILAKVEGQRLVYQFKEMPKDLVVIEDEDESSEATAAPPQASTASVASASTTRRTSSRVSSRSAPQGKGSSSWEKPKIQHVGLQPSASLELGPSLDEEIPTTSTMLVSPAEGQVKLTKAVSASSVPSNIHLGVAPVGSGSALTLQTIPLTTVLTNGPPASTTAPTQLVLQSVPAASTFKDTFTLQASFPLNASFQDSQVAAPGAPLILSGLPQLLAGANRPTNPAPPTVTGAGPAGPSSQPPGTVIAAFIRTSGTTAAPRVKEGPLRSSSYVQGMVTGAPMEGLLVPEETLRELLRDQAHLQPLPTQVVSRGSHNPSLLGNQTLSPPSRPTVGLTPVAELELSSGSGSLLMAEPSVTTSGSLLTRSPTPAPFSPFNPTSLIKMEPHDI
Sequence of ETV6 (P41212 whole entry): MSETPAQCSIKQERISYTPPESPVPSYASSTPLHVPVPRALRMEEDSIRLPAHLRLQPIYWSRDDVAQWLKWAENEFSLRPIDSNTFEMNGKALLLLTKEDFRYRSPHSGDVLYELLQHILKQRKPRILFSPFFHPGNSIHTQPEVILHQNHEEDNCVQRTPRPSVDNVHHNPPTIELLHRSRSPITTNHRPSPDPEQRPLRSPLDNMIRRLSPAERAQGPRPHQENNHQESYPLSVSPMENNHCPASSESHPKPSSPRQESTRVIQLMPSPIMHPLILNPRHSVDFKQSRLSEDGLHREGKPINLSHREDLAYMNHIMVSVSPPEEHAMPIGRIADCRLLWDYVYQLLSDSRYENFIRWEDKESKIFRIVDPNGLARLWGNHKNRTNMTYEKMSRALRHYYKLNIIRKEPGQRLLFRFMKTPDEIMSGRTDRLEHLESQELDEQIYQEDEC
Sequence of ETV1 (P50549 whole entry): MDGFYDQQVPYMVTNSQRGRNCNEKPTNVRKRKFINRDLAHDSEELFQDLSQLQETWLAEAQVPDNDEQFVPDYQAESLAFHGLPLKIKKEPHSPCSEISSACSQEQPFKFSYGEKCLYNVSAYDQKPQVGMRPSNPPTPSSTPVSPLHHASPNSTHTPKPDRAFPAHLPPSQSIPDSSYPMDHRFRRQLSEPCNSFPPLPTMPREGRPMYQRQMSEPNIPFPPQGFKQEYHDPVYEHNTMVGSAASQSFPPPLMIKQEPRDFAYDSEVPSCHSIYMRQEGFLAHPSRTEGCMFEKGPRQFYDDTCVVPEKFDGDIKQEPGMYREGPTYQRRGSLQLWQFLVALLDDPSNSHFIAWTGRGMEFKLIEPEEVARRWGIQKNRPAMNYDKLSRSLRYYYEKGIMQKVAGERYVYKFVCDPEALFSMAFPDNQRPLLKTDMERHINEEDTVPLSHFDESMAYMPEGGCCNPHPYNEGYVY
Sequence of ELF1 (P32519 whole entry): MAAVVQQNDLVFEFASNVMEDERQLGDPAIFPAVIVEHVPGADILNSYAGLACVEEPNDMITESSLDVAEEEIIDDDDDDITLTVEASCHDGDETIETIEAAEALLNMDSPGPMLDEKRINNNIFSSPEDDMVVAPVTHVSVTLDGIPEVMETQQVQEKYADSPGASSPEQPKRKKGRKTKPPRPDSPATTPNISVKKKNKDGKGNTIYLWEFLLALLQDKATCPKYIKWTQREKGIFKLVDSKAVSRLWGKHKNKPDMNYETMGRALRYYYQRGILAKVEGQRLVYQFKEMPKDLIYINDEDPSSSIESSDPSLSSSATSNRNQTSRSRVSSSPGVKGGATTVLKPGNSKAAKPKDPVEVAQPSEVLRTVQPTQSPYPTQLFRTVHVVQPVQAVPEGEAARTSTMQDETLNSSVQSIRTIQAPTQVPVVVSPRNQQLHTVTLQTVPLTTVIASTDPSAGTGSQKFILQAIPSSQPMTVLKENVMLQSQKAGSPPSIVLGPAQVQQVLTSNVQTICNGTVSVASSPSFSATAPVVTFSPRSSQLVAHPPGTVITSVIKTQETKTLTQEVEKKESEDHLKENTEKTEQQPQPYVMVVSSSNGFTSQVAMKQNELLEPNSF

With TGCCGG, the binding signal with FLI1 is 1.11 fold enrichment (6-mer frequency, TF over GST control); in the experiment with ELK1 it was 1.09 fold enrichment (6-mer frequency, TF over GST control); with ERG, 1.13 fold enrichment (6-mer frequency, TF over GST control); with ELF1, 1.02 fold enrichment (6-mer frequency, TF over GST control); with EHF, 1.03 fold enrichment (6-mer frequency, TF over GST control); in the experiment with SPIB, 1.02 fold enrichment (6-mer frequency, TF over GST control). Also, the binding signal with ELK3 is 1.02 fold enrichment (6-mer frequency, TF over GST control); with FEV it was 1.26 fold enrichment (6-mer frequency, TF over GST control); with ETV5, 1.04 fold enrichment (6-mer frequency, TF over GST control); in the experiment with SPIC, 1.09 fold enrichment (6-mer frequency, TF over GST control); with ELF4, 1.04 fold enrichment (6-mer frequency, TF over GST control); in the experiment with ETV1, 1.11 fold enrichment (6-mer frequency, TF over GST control). The binding signal in the experiment with ETS2 is 1 fold enrichment (6-mer frequency, TF over GST control); in the experiment with ELF5 it was 1.09 fold enrichment (6-mer frequency, TF over GST control); with ETV3 it was 1.21 fold enrichment (6-mer frequency, TF over GST control); with ETV6, 1.13 fold enrichment (6-mer frequency, TF over GST control).
On to CGGATC, for which the binding signal with FLI1 is 1.04 fold enrichment (6-mer frequency, TF over GST control); with GABPA it was 1.04 fold enrichment (6-mer frequency, TF over GST control); with ERG, 1.05 fold enrichment (6-mer frequency, TF over GST control); with EHF it was 1.02 fold enrichment (6-mer frequency, TF over GST control); with SPIB it was 1.01 fold enrichment (6-mer frequency, TF over GST control); with ETV5, 1.03 fold enrichment (6-mer frequency, TF over GST control). The binding signal is 1.02 fold enrichment (6-mer frequency, TF over GST control) with SPIC; 1.01 fold enrichment (6-mer frequency, TF over GST control) in the experiment with ELF4; 1.05 fold enrichment (6-mer frequency, TF over GST control) with ELF5; 1.06 fold enrichment (6-mer frequency, TF over GST control) in the experiment with ETV3.
